Here are results for 45 molecules from PubChem BioAssay AID1471 (National Center for Advancing Translational Sciences (NCATS), 2008).

Screen size: about 230,000 compounds; about 310 (0.13%) were called active. Where a call stands in place of a potency, no number is given. Inconclusive results (about 2%) are left out. Only a selection was taken, and actives are over-represented in it overall. Values without a mark were called inactive. Calls come from the whole dose curve; as a rule, active = well fitted activation curve with a large enough effect; inconclusive = small, poorly fitted or top-dose-only effect; inactive = no such curve, though single readings can be large or run the other way.
Potency is the fitted concentration of half-maximal effect.

This test in a line: qHTS Multiplex Assay to Identify Dual Action Probes in a Cell Model of Huntington: Cytoprotection (ATP).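 For cytoprotection (ATP increase): toxic huntingtin expression switched on by the ecdysone agonist tebufenozide.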 The note with it: PC12 HTT-Q103 induced, ATP luminescence, 40 h; series mostly up to 56.4 µM. From the text: NIH Chemical Genomics Center [NCGC]
NIH Molecular Libraries Probe Production centers Network [MLPCN]
Assay Submitter (PI): Wei Zheng
Huntington's disease is a neurodegenerative disorder caused by a trinucleotide repeat expansion in Exon 1 of the Huntingtin gene. The CAG trinucleotide encodes glutamine and polyglutamine expansions cause cell death in selective areas of the brain. Huntington polyglutamine repeats have the tendency to form aggregates which are observable in later stages of the disease. The exact nature of the aggregates, whether toxic, protective, or insignificant, is unclear.
A stable PC12 cell line containing a gene fusion of Exon 1 of the Huntingtin gene linked to GFP under the control of the inducible ecdysone promoter were used as the cell-based model of Huntington Disease for high throughput screening. Exon 1 of the Huntingtin gene contained an expansion of 103 polyglutamines (Q103) which, when expressed, caused cell death and distinct, bright GFP aggregates. The amount of cell death and the size and intensity of GFP aggregates increased over time and induction level. The cell death were quantified with a measurement of ATP content in the cells. A maximal 40-50% of cell death was observed when the Huntington gene was induced in this cell line.
We optimized this assay in a homogeneous 1536 well format. A quantitative high throughput screen (qHTS) was conducted on the PC12 cells which were induced to express the toxic fusion construct. Small molecules which prevented cell death were identified by using a luminescent ATP quantification method (Perkin Elmer's ATPlite).
PC12 cells stably containing a construct with an ecdysone inducible promoter expressing GFP fused to the exon 1 of HTTQ103 (Huntington protein which containing a 103 ployglutamine expansion) were used.
NCGC Assay Protocol Summary:
Sequence, Parameter, Description
1, Reagent, 5 uL 1500 cells/well 1536 TC treated White clear bottom plate
2, Compound, 23 nL Tebufenozide inducer (100 nM final) to all columns
3, Compound, 23 nL 40 uM to 0.5 nM Libraries
5, Reagent, 5 ul ATPLite cell death assay reagent
6, Detector, 4 sec integration with a Viewlux Luminescent
Media consisted of phenol red free DMEM + 5% equine serum (Hyclone # SH30072.03 ), 5% supplemented Bovine Calf Serum (Hyclone # SH30074.03 ), 1x pen/strep, no G418
Control columns: 1 = DMSO, 2= 2 uM teb dilns (1:1), 4 = 100 nM Teb inducer. Sample columns received 100 nM Teb.
Take `COc1ccc(C(C)=O)cc1CN1C(=O)NC2(CCCCC2C)C1=O` (stereo not given): the cytoprotection (ATP increase) entry is “inactive”.
With `O=C(O)C[C@@H]1NC(=O)[C@H](Cc2ccccc2)NC1=O`, the cytoprotection (ATP increase) result is “inactive”.
For `COc1cc(OC)c2c(c1)OC(=O)CC2c1cc(OC)c(OC)c(OC)c1` (stereo not given), the cytoprotection (ATP increase) entry is “inactive”.
For the molecule `CC(C)c1cnc(NC(=O)Cc2ccccc2)s1`, the cytoprotection (ATP increase) entry is “inactive”.
In the case of `COc1ccc(-c2noc(-c3cccc(OC)c3OC)n2)cc1OC`, the cytoprotection (ATP increase) entry is “inactive”.
As for `COc1ccc(-c2nc3c(c4c2C[C@H](c2ccccc2)OC4)CN(C(=O)c2ccco2)CC3)c(C)c1`, the cytoprotection (ATP increase) is -10% [at 10 µM].
Take `COc1cc(OC)cc(-c2nc3ccccc3c(=O)n2NC(=O)c2cccnc2Cl)c1`: the cytoprotection (ATP increase) is -11.8% [at 10 µM].
Turning to `COC(=O)CC1c2ccccc2C(Cc2ccc(OC)cc2)=C(C)N1C(=O)OC` (stereo not given), the cytoprotection (ATP increase) was -4.91% [at 10 µM].
On the same count and under the same terms, then `O=C1CCC[C@@H]2CC(N3CCCCC3)C[C@@H]3CCN1[C@H]23` (stereo not given in full), with “inactive”; and `CC(C)(C)NCC(O)COc1cccc2[nH]c(=O)[nH]c12` (stereo not given), with “inactive”.
Consider `COc1ccc(-c2nc(-c3ccccc3)no2)c(OC)c1`, for which the Potency was 5.62 µM (active).
Consider `CCC(C)[C@@H](N)C(=O)O` (stereo not given in full), for which the cytoprotection (ATP increase) entry is “inactive”.
In the case of `COc1cccc([C@@H]2Oc3ccc(Br)cc3C(=O)[C@H]2OC(=O)NCc2ccc3c(c2)OCO3)c1`, the cytoprotection (ATP increase) result was “inactive”.
Regarding `COc1ccc(-c2[nH]nc(-c3ccccc3)c2-c2nc3ccccc3[nH]2)cc1`, the cytoprotection (ATP increase) result is “inactive”.
On to `COC(=O)CCCC1=CC2=CC(=O)C(C)(OC(=O)c3cccs3)C(=O)C2=CN1c1ccc(CO)cc1` (stereo not given), for which the cytoprotection (ATP increase) was -11% [at 10 µM].
As to `CC(C)(O)c1ccccc1CC[C@H](SCC1(CC(=O)O)CC1)c1cccc(/C=C/c2ccc3ccc(Cl)cc3n2)c1`, the cytoprotection (ATP increase) entry is “inactive”.
With `C/C=C/C=N/NC(=O)c1ccncc1`, the cytoprotection (ATP increase) result is “inactive”.
For the molecule `C=CCNC(=O)c1ccc2c3n(nc2c1)-c1ccc(C)cc1CO3`, the cytoprotection (ATP increase) is -15% [at 10 µM].
On the same count and under the same terms, then `C=CC1(C)CC(=O)C2(O)C(C)(O1)C(OC(C)=O)C(O)C1C(C)(C)CCC(O)C12C` (stereo not given), with “inactive”; and `C/C(Nc1ccc2oc(=O)ccc2c1)=C1/C(=O)CC2[C@@H]1C2(C)C` (stereo not given in full), with “inactive”; and `COc1cccc(NC(=O)CN(C)CC(=O)Nc2ccc3c(c2)CCC3)c1`, with 19.6% [at 10 µM].
As to `Cc1csc(-c2coc3cc(O[C@@H]4O[C@H](CO)[C@@H](O)[C@@H](O)[C@H]4O)ccc3c2=O)n1`, the cytoprotection (ATP increase) entry is “inactive”.
As to `C=CCN1c2ccccc2[C@]23C[C@@H](C(=O)OC)N(S(=O)(=O)c4ccc([N+](=O)[O-])cc4)C2=NC(C(=O)OC)=C(C(=O)OC)[C@H]13`, the cytoprotection (ATP increase) was -23.4% [at 10 µM].
As for `CCCCCCCC/C=C\CCCCCCCC(=O)NCC(=O)O`, the cytoprotection (ATP increase) entry is “inactive”.
For `CCOC(=O)C1CCCN(C(=O)c2cccc(S(=O)(=O)N3CCOCC3)c2)C1` (stereo not given), the cytoprotection (ATP increase) was 21.6% [at 10 µM].
On the same count and under the same terms, the same measure for `CCN1C(=O)N[C@@H](c2ccccc2)[C@H](C(C)=O)[C@H]1C`: -16.1% [at 10 µM]; for `C=CCC1CCC(=O)N2CCCC12` (stereo not given): “inactive”.
As to `CCn1c(-c2ccoc2C)n[nH]c1=S`, the Potency was 5.62 µM (active).
For `CC(=O)N(CC(O)CO)c1c(I)c(C(=O)NCC(O)CO)c(I)c(C(=O)NCC(O)CO)c1I` (stereo not given), the cytoprotection (ATP increase) entry was “inactive”.
Take `C=CCC(C)(O)c1ccco1` (stereo not given): the cytoprotection (ATP increase) result is “inactive”.
Regarding `CCOC(=O)N1CCN(CC(=O)Nc2ccc(F)cc2)CC1`, the cytoprotection (ATP increase) is -4.62% [at 10 µM].
With `CC(O)[C@@H](N)C(=O)O` (stereo not given in full), the cytoprotection (ATP increase) result is “inactive”.
Regarding `COc1ccc(C2CC(=O)Oc3ccc(C(C)(C)C)cc32)cc1` (stereo not given), the cytoprotection (ATP increase) entry is “inactive”.
Consider `CCOC(=O)C1=C(C(=O)OCC)C(C(=O)OCC)N(S(=O)(=O)C(F)(F)F)c2ccccc21` (stereo not given), for which the cytoprotection (ATP increase) entry is “inactive”.
Regarding `NNc1nnc(NN)c2ccccc12`, the cytoprotection (ATP increase) entry is “inactive”.
The same measure, in the same setting: the same measure for `CCN1C(=O)N[C@@H](CCc2ccccc2)C(C(=O)OC)=C1C`: -1.46% [at 10 µM].
For `C[C@H](NC(=O)c1nc[nH]c1C(=O)N[C@@H](C)C(=O)OC(C)(C)C)C(=O)OC(C)(C)C`, the cytoprotection (ATP increase) was 22% [at 10 µM].
With `S=C(NCCCc1cnc[nH]1)NCCCN(Cc1ccc(Cl)c(Cl)c1)c1ccc(Br)cn1`, the cytoprotection (ATP increase) result is “inactive”.
Same read-out and setting: the same measure for `O=C(N/N=C/c1cccc2cccnc12)[C@H]1C[C@@H]1c1ccccc1`: 23.6% [at 10 µM].
For the molecule `CCCCC/C=C\C/C=C\C/C=C\CCCCC(=O)NCC(=O)O`, the cytoprotection (ATP increase) result was “inactive”.
As to `CSCCC(=O)N1CCCC(CNC(=O)c2ccccc2Cl)C1` (stereo not given), the Potency is 2.82 µM (active).
With `COCOc1cc(OC)ccc1C(=O)/C=C/c1ccc([N+](=O)[O-])cc1`, the cytoprotection (ATP increase) result is “inactive”.
As to `Cc1cc2oc(=O)cc(-c3ccccc3)c2c(C)c1-c1ccc(OC(F)(F)F)cc1`, the cytoprotection (ATP increase) result was “inactive”.
Take `CCCN(CCc1ccccc1)C1CCc2c(O)cccc2C1` (stereo not given): the cytoprotection (ATP increase) entry was “inactive”.
On to `N#Cc1ccc(-c2ccc(F)cc2)nc1Sc1ccccc1`, for which the cytoprotection (ATP increase) entry is “inactive”.
